Results: PubChem BioAssay (EPA / NIEHS)
Records with an inconclusive call do not appear. The source made the active and inactive calls. How the source made its calls: active means hit-call score of the fitted dose curve at least 0.9, where 1 is the maximum; inconclusive means response in the unintended direction; inactive means score below 0.9.

Biological target: human Peroxisome Proliferator-activated Receptor alpha (PPARa), PPARA (gene 5465) (UniProt Q07869)
Test: NVS_NR_hPPARa: NovaScreen (NVS) Nuclear Receptor Binding Assay for human Peroxisome Proliferator-activated Receptor alpha (PPARa) (AID 2283359)
Method: NVS_NR_hPPARa is a biochemical, single-readout assay that uses extracted gene-proteins in a cell-free assay. Measurements were taken 1 hour after chemical dosing in a 384-well plate.NVS_NR_hPPARa is one of one assay component(s) measured or calculated from the NVS_NR_hPPARa assay. It is designed to make measurements of fluorescent resonance energy transfer, a form of binding reporter, as detected with fluorescent resonance energy transfer signals by Time-Resolved Fluorescence Resonance Energy Transfer (TR-FRET) technology.Data from the assay component NVS_NR_hPPARa was analyzed into 1 assay endpoint. This assay endpoint, NVS_NR_hPPARa, was analyzed in the positive analysis fitting direction relative to DMSO as the negative control and baseline of activity. Using a type of binding reporter, loss-of-signal activity can be used to understand changes in the binding as they relate to the gene PPARA. Furthermore, this assay endpoint can be referred to as a primary readout, because the performed assay has only produced 1 assay endpoint. To generalize the intended target to other relatable targets, this assay endpoint is annotated to the nuclear receptor intended target family, where the subfamily is non-steroidal.
Binding assays used specific radioligands (tritiated, iodinated) with non-radioactive competitive displacement ligands in agonist or antagonist protocols (as indicated) and various reference compounds and inhibitors to titrate specific binding to receptors and transporters. Most enzyme assays (CYPs, kinases, phosphatases, proteases, HDACs) used recombinant protein and specific substrates (fluorescence mostly, some colorimetric and radioactive) and inhibitors, followed by a biochemical separation of substrate and product. All assays for the biochemical HTS were initially run in duplicate at a single concentration (10 uM for CYP450 assays and 25 uM for all others). […] Each assay was run with positive and negative controls, and concurrent controls on every plate. The follow-up (secondary) screen tested active chemical-pairs in concentration series, as well as a few additional assays not tested in the primary screen, some selected negative inactives, and several cases re-run in the concentration series for confirmatory purposes.

Chain of human Peroxisome Proliferator-activated Receptor alpha (PPARa), PPARA (gene 5465) (Q07869 whole entry, looked up): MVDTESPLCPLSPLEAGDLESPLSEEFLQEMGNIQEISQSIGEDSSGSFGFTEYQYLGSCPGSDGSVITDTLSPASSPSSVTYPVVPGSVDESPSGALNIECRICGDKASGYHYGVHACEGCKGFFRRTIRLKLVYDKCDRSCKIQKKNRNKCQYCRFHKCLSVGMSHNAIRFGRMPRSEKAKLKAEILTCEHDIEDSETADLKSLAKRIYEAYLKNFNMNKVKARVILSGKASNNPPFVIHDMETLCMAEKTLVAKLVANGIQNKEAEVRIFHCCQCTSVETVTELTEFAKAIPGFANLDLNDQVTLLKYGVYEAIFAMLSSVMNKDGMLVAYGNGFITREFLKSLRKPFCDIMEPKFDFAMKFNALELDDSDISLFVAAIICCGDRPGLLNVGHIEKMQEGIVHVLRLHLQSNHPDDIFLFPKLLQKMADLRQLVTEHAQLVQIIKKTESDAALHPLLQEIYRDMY

Row | SMILES | outcome | AC50
1 | Cc1ccc(N)cc1O | inactive | –
2 | CCc1cc(SCc2sc(-c3ccc(C(F)(F)F)cc3)nc2CN2CCN(c3ccc(OC)cc3)CC2)ccc1OCC(=O)O | – | 0.00361 µM (active)
3 | Oc1ccc2c(c1)-c1ccccc1C2 | inactive | –
4 | CCCCCCc1ccc(O)cc1O | inactive | –
5 | CCOC(=O)COc1ccc2c(c1)CC(NCC(O)c1cccc(Cl)c1)CC2 (stereo not drawn) | inactive | –
6 | CCCCCCCCCCCCCCCO | inactive | –
7 | CN(C)c1ccc(Cc2ccc(N(C)C)cc2)cc1 | inactive | –
8 | COc1cccc(-c2ccc(/C=C\CN3CCCCCC3)cc2Cl)c1 | inactive | –
9 | CC(C)=CCCC(C)CCO (stereo not drawn) | inactive | –
10 | Fc1ccccc1[C@@H](F)COC1CCC(Nc2ncnc3[nH]ncc23)CC1 (stereo partly drawn) | inactive | –
11 | Cn1cnc([N+](=O)[O-])c1Sc1ncnc2nc[nH]c12 | inactive | –
12 | O=C(O)c1cccc(Oc2ccccc2)c1 | inactive | –
13 | CCOC(=O)c1ccc(C2CCC(NC[C@H](O)COc3ccc(O)c(NS(C)(=O)=O)c3)CC2)cc1 (stereo partly drawn) | inactive | –
14 | CCCCC(CC)COC(=O)c1ccc(C(=O)OCC(CC)CCCC)cc1 (stereo not drawn) | – | 25 µM (active)
15 | CNS(=O)(=O)c1cc(C(=O)N2CCC(CCN3C4CCC3CC(n3c(C)nc5ccccc53)C4)(c3cccc(F)c3)CC2)c(Cl)cc1F (stereo not drawn) | inactive | –
16 | Nc1ccc(Nc2ccccc2)cc1 | – | 46.3 µM (active)
17 | CCOc1cccc(-n2cc(C(=O)N3CCN(c4cc(C(=O)O)c5ccccc5c4)CC3)nc2-c2ccc(C)cc2)c1 | inactive | –
18 | CC(C)=CCCC(C)=CC=O | inactive | –
